# Compounds without any hit were thinned out: in the full panel of roughly 83,000, 20% have a hit.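 Results are percent growth after 48 hours of single-concentration exposure. 100 means growth as in untreated cells, lower positive values show inhibition; negative values down to -100 show cell death.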 Calls of active or inactive are those of the source. How the source made its calls: active means growth percent below 10; inactive means the rest.
# Test system: NCI-H522 lung
# Assay: NCI-60 one-dose screen, 48 h (100 = growth as untreated, 0 = no growth, -100 = all killed)
# Conditions: 10 µM unless noted
row,SMILES,growth
1,O=C(Nc1cccc(-n2cc(-c3ccncc3)c(-c3ccc(O)c(Cl)c3)n2)c1)Nc1ccc(Cl)c(C(F)(F)F)c1,-7.92% (active)
2,CCOc1ccccc1C(=O)OCC(=O)Nc1cccc(S(=O)(=O)N(C)C)c1,95.1% (inactive)
3,Cn1c(N)c(N=O)c(=O)[nH]c1=O,91.8% (inactive)
4,Cc1nn(-c2ccc(Br)cc2)c2nc3c(nc12)C(=O)C(=O)c1ccccc1-3,98.3% (inactive)
5,Cc1nn(-c2ccccc2)c2nc(Cl)c(/C=C/C(=O)c3ccccc3)c(-c3ccccc3)c12,89.9% (inactive)
6,S=C(Nc1ccc(C2=NCCN2)cc1)Nc1ccc(C2=NCCN2)cc1,97.2% (inactive)
7,COc1ccc(C(=O)/C=C/c2c(Cl)nc3c(c(C)nn3-c3ccccc3)c2-c2ccc(Br)cc2)cc1,98.6% (inactive)
8,O=C1c2ccccc2-c2c1nc1ccccc1[n+]2[O-],93.1% (inactive)
9,Cc1c(C(N)=O)sc2c1c(=O)n(Cc1ccccc1)c1nnc(S(=O)(=O)CC(=O)Nc3ccc(Cl)cc3)n21,16.9% (inactive)
10,OCCOc1c(Cl)cc(Cl)cc1Cl,108% (inactive)
11,O=C1Nc2ccc(F)cc2/C1=C/c1nc(-c2ccc(F)cc2)n2ccccc12,108% (inactive)
12,CCOC(=O)C(C(C)=O)c1nc2sc3cc(Cl)ccc3n2c(=N)c1C#N (stereo unspecified),95.2% (inactive)
13,Cc1nn(-c2ccc(Cl)cc2)c2nc3c(nc12)c(=O)oc1ccccc13,101% (inactive)
14,Cc1nn(-c2ccccc2)c2ncc3c(c12)C(=O)N(Cc1ccccc1)C3=O,59.9% (inactive)
15,OC(CCC(O)(c1ccccc1)c1ccccc1)(c1ccccc1)c1ccccc1,89.8% (inactive)
16,S=C(c1ccccc1)N1CCN(c2cccc(Cl)c2)CC1,87.5% (inactive)
17,COc1cc(OC)c2cc(C(=O)O)c(=O)oc2c1,97.3% (inactive)
18,Cc1c(C(N)=O)sc2ncn(Cc3ccccc3)c(=O)c12,103% (inactive)
19,O=C1CN(CO)C(=O)CN1CO,98.9% (inactive)

row,SMILES,growth
1,O=C(COC(=O)[C@H](C[Se][Se]C[C@H](NC(=O)c1ccc(Br)cc1F)C(=O)OCC(=O)c1ccc(F)cc1)NC(=O)c1ccc(Br)cc1F)c1ccc(F)cc1,-85.2% (active)
2,CCOC(=O)C1C(=O)OC2CCCCC21 (stereo unspecified),108% (inactive)
3,COC(=O)[C@]1(CCSC)N[C@H](c2cn(-c3ccccc3)nc2C)[C@@H]2C(=O)N(c3ccccc3)C(=O)[C@@H]21,97.4% (inactive)
4,Cc1c(C(N)=O)sc2c1c(=O)n(Cc1ccccc1)c1nnc(SCC(=O)Nc3ccc(Cl)cc3)n21,17.2% (inactive)
5,O=C1OC(c2ccc(-c3ccccc3)cc2)=C/C1=C/c1cccs1,63% (inactive)
6,Oc1ccccc1/C=N\Nc1ccccc1,10.5% (inactive)
7,CCCCn1c(Cc2ccc(Cl)cc2)nc2cc(OC)c(OC)cc2c1=O,71.6% (inactive)
8,Cn1[nH]cc(/C=N/C(N)=O)c1=O,121% (inactive)
9,Cc1[nH]n(C(N)=S)c(=O)c1N=Nc1ccc(F)c(Cl)c1,94.6% (inactive)
10,CCSc1nnc2n(Cc3ccccc3)c(=O)c3c(C)c(C(N)=O)sc3n12,96% (inactive)
11,Cc1cc(C)c(OC(=O)CSc2nc3ccccc3c(=O)n2CCc2ccccc2)cc1C,98% (inactive)
12,NC(=O)SCC(=O)Nc1ccccc1-c1ccccc1,50.1% (inactive)
13,Cc1nn(-c2ccc(Cl)cc2)c2nc3c(nc12)C(=O)C(=O)c1ccccc1-3,79.7% (inactive)
14,O=C(c1ccccc1)c1ccccc1Cl,92.4% (inactive)
15,COc1cc(OC)c2sc(-c3ccc(-n4cncc4-c4ccc(N)cc4)cc3)nc2c1,84.8% (inactive)
16,O=C(CSc1nc2c(n1Nc1ccccc1)-c1ccccc1SC2)Nc1nc(-c2ccc(Cl)cc2)cs1,65.2% (inactive)
17,CN=C(NC)N/N=C(C)\C=N\NC(=NC)NC,102% (inactive)
18,OC(Cc1cccnc1)c1ccccc1 (stereo unspecified),101% (inactive)
19,N#Cc1c(N2CCOCC2)nc2sc3cc(Cl)ccc3n2c1=N,93.7% (inactive)

# Test system: A549/ATCC NSCLC
# Assay: as above
# Conditions: 10 µM unless noted
row,SMILES,growth
1,O=C(Nc1cccc(-n2cc(-c3ccncc3)c(-c3ccc(O)c(Cl)c3)n2)c1)Nc1ccc(Cl)c(C(F)(F)F)c1,-14.8% (active)
2,CCOc1ccccc1C(=O)OCC(=O)Nc1cccc(S(=O)(=O)N(C)C)c1,87.8% (inactive)
3,Cn1c(N)c(N=O)c(=O)[nH]c1=O,97.9% (inactive)
4,Cc1nn(-c2ccc(Br)cc2)c2nc3c(nc12)C(=O)C(=O)c1ccccc1-3,100% (inactive)
5,Cc1nn(-c2ccccc2)c2nc(Cl)c(/C=C/C(=O)c3ccccc3)c(-c3ccccc3)c12,110% (inactive)
6,S=C(Nc1ccc(C2=NCCN2)cc1)Nc1ccc(C2=NCCN2)cc1,99.9% (inactive)
7,COc1ccc(C(=O)/C=C/c2c(Cl)nc3c(c(C)nn3-c3ccccc3)c2-c2ccc(Br)cc2)cc1,104% (inactive)
8,O=C1c2ccccc2-c2c1nc1ccccc1[n+]2[O-],108% (inactive)
9,Cc1c(C(N)=O)sc2c1c(=O)n(Cc1ccccc1)c1nnc(S(=O)(=O)CC(=O)Nc3ccc(Cl)cc3)n21,28.5% (inactive)
10,OCCOc1c(Cl)cc(Cl)cc1Cl,93.9% (inactive)
11,O=C1Nc2ccc(F)cc2/C1=C/c1nc(-c2ccc(F)cc2)n2ccccc12,104% (inactive)
12,CCOC(=O)C(C(C)=O)c1nc2sc3cc(Cl)ccc3n2c(=N)c1C#N (stereo unspecified),90.7% (inactive)
13,Cc1nn(-c2ccc(Cl)cc2)c2nc3c(nc12)c(=O)oc1ccccc13,95.4% (inactive)
14,Cc1nn(-c2ccccc2)c2ncc3c(c12)C(=O)N(Cc1ccccc1)C3=O,13.9% (inactive)
15,OC(CCC(O)(c1ccccc1)c1ccccc1)(c1ccccc1)c1ccccc1,68.7% (inactive)
16,S=C(c1ccccc1)N1CCN(c2cccc(Cl)c2)CC1,87.8% (inactive)
17,COc1cc(OC)c2cc(C(=O)O)c(=O)oc2c1,123% (inactive)
18,Cc1c(C(N)=O)sc2ncn(Cc3ccccc3)c(=O)c12,85.7% (inactive)
19,O=C1CN(CO)C(=O)CN1CO,103% (inactive)

row,SMILES,growth
1,O=C(COC(=O)[C@H](C[Se][Se]C[C@H](NC(=O)c1ccc(Br)cc1F)C(=O)OCC(=O)c1ccc(F)cc1)NC(=O)c1ccc(Br)cc1F)c1ccc(F)cc1,-41.2% (active)
2,CCOC(=O)C1C(=O)OC2CCCCC21 (stereo unspecified),102% (inactive)
3,COC(=O)[C@]1(CCSC)N[C@H](c2cn(-c3ccccc3)nc2C)[C@@H]2C(=O)N(c3ccccc3)C(=O)[C@@H]21,103% (inactive)
4,Cc1c(C(N)=O)sc2c1c(=O)n(Cc1ccccc1)c1nnc(SCC(=O)Nc3ccc(Cl)cc3)n21,20.7% (inactive)
5,O=C1OC(c2ccc(-c3ccccc3)cc2)=C/C1=C/c1cccs1,83.6% (inactive)
6,Oc1ccccc1/C=N\Nc1ccccc1,36.8% (inactive)
7,CCCCn1c(Cc2ccc(Cl)cc2)nc2cc(OC)c(OC)cc2c1=O,66.3% (inactive)
8,Cn1[nH]cc(/C=N/C(N)=O)c1=O,106% (inactive)
9,Cc1[nH]n(C(N)=S)c(=O)c1N=Nc1ccc(F)c(Cl)c1,106% (inactive)
10,CCSc1nnc2n(Cc3ccccc3)c(=O)c3c(C)c(C(N)=O)sc3n12,97% (inactive)
11,Cc1cc(C)c(OC(=O)CSc2nc3ccccc3c(=O)n2CCc2ccccc2)cc1C,91.9% (inactive)
12,NC(=O)SCC(=O)Nc1ccccc1-c1ccccc1,91.7% (inactive)
13,Cc1nn(-c2ccc(Cl)cc2)c2nc3c(nc12)C(=O)C(=O)c1ccccc1-3,18.2% (inactive)
14,O=C(c1ccccc1)c1ccccc1Cl,98.9% (inactive)
15,COc1cc(OC)c2sc(-c3ccc(-n4cncc4-c4ccc(N)cc4)cc3)nc2c1,60% (inactive)
16,O=C(CSc1nc2c(n1Nc1ccccc1)-c1ccccc1SC2)Nc1nc(-c2ccc(Cl)cc2)cs1,25.7% (inactive)
17,CN=C(NC)N/N=C(C)\C=N\NC(=NC)NC,100% (inactive)
18,OC(Cc1cccnc1)c1ccccc1 (stereo unspecified),94.8% (inactive)
19,N#Cc1c(N2CCOCC2)nc2sc3cc(Cl)ccc3n2c1=N,102% (inactive)
